ELG1 repair inh: qHTS screen for small molecules that inhibit ELG1-dependent DNA repair in human embryonic kidney (HEK293T) cells expressing luciferase-tagged ELG1. HEK293T ELG1-luciferase reporter, luminescence, 16 h; DNA damage induced by 5-fluorouridine. Potency, µM (top dose mostly 46.1 µM), for inactives: top-dose activity change, negative = inhibition, actives largely listed as inhibitors. hit rate 2.3% among 330,000; further: on the % scale 0 is the no-effect control and ±100 the full control effect; nearly all actives have a fitted effect of over 55% in size
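In this reporter screen, reduction of luminescence relative to DMSO vehicle indicated activity. Compounds and 5-fluorouridine were added together to 2,000 cells per well, incubated for 16 hr at 37 °C, then developed with ONE-Glo.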
KB-V1 cytotox: qHTS assay for MDR1-selective chemotherapeutics: Primary screen using the drug-selected MDR subline cells KB-V1 | KB-V1 MDR cells viability, CellTiter-Glo, 72 h | Potency, µM (highest dose often 46.1 µM), most hits filed as cytotoxic | hit rate 3.4% among 400,000; further: on the % scale 0 is the no-effect control and ±100 the full control effect; nearly all actives have a fitted effect of over 60% in size
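KB-V1, DMEM (no phenol red) + 10% FBS; cpd pin-transferred, titration series; 72 h, 37 degrees C; CellTiter-Glo, luminescence. Data normalized, curve-fit.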
MCF10A rerep: A quantitative high throughput screen for small molecules that induce DNA re-replication in MCF 10a normal breast cells; MCF 10A DNA re-replication, Hoechst nuclear intensity, 48 h; Potency, µM (highest dose often 46.1 µM), for inactives: at the highest dose activity, positive = re-replication, most hits filed as activators; hit rate 2.9% among 350,000; AID 624296, 2012; further: % of control where 0% means no effect; nearly all actives have a fitted effect of over 50% in size
KB-3-1 cytotox: qHTS assay for MDR1-selective chemotherapeutics: Primary screen using the parental adenocarcinoma cell KB-3-1 | KB-3-1 viability, CellTiter-Glo ATP luminescence, 72 h | Potency, µM (series often up to 46.1 µM), most hits filed as cytotoxic | hit rate 1.4% among 400,000 | AID 1347075, 2019; further: on the % scale 0 is the no-effect control and ±100 the full control effect; nearly all actives have a fitted effect of over 60% in size
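KB-3-1 cells, DMEM (no phenol red) + 10% FBS; compound by pin transfer, 72 h, 37 °C. Readout: CellTiter-Glo luminescence after 10 min. Data normalized, curve-fitted.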
SW480 rerep: A quantitative high throughput screen for small molecules that induce DNA re-replication in SW480 colon adenocarcinoma cells; AID 624297, 2012; Potency, µM (top dose mostly 46.1 µM), for the others: at the highest dose re-replication activation, hits mostly activators; SW480 DNA re-replication, Hoechst DNA content imaging, 48 h; hit rate 1.8% among 340,000; further: % of control where 0% means no effect; nearly all actives have a fitted effect of over 55% in size
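Hoechst fluorescence of nuclei (405 nm excitation, 500-530 nm emission) measured by plate-scanning imager after 48 hr compound exposure at 37 C; re-replication scored as increased number of nuclei with elevated intensity.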
* hit, by the source's call; i = inactive; ? = inconclusive; . = no result shown; [ ] = remark or other dose. Shown are actives, neighbours in structure and some others; about 8.1% of the full set was active somewhere. The call rests on the fitted dose curve; in most records, active means well fitted curve in the direction sought with a large enough effect; inconclusive means small, poorly fitted or top-dose-only effect, or another doubt; inactive means no such curve, though single readings can be large; an effect the other way counts as inactive or inconclusive. Potency means the concentration at half of the fitted maximal effect.

SMILES | ELG1 repair inh | KB-V1 cytotox | MCF10A rerep | KB-3-1 cytotox | SW480 rerep
N#Cc1c(N)n(CCOC(=O)c2cccc(Br)c2)c2nc3ccccc3nc12 | . | i | ? | i | ?
Cc1ccccc1S(=O)(=O)NC(=O)C1(C)CCN1C(=O)Cc1cc(F)ccc1F (stereo not given) | . | i | . | i | .
COc1ccc2c(c1)OC[C@H]1[C@H]2N2C(=O)c3ccccc3NC(=O)[C@@]2(C)[C@H]1c1ccccc1 | -16% | ? | 83% | 21µM* | ?
CC1=C(C(=O)N2CCCCCC2)CC(CC(=O)NCCCN(C)C)C(=O)N1Cc1ccccc1 (stereo not given) | . | i | . | i | .
CC(C)NC(=O)C1CCN(C(=O)N2CCOc3ccc(Cl)cc32)CC1 | . | i | . | i | .
O=C1Cc2ccccc2C1=C1C=c2ccccc2=C1 | . | i | . | ? | .
CCc1cc(=O)oc2cc3occ(-c4ccc(OC)c(F)c4)c3cc12 | -14% | 1.6µM* | 2.3µM* | 18µM* | ?
COc1ccc(NC(=O)C2CCN(Cc3cnn(-c4ccccc4)c3-n3cccc3)CC2)cc1OC | . | ? | -8% | i | -5%
CCCCn1c(N)c(N(Cc2ccccc2OC)C(=O)C(C)Oc2ccc(Cl)cc2)c(=O)[nH]c1=O (stereo not given) | -3% | i | -18% | ? | 21µM*
CN1CCN(c2ccccc2NC(=O)COc2ccc(Br)cc2)CC1 | -30% | 21µM* | ? | i | -11%
Cn1c(C(=O)OC(C(=O)NCC2CCCO2)c2cccnc2)cc2sccc21 (stereo not given) | ? | i | ? | i | 1.3µM*
Cc1cc(N2CCCC2)nc2ccc(NC(=S)NC(C)C)cc12 | 8% | i | ? | i | ?
CCOC(=O)c1ccccc1NC(=O)c1ccccc1N(C)S(C)(=O)=O | . | 18µM* | -11% | i | -4%
Cn1c(N2CCCC2)nc2c1c(=O)n(Cc1ccc(Cl)cc1)c(=O)n2C | 21µM* | ? | 6% | i | -3%
COc1cc(/C=C/c2onc(C)c2[N+](=O)[O-])cc(OC)c1OC | . | i | 1% | i | -10%
COc1ccc(OC)c(Nc2ncnc3c2cnn3-c2cccc(C)c2)c1 | ? | ? | ? | ? | 7.3µM*
Cc1cccc(NS(=O)(=O)c2ccc(C(=O)N3CCCCCC3)cc2)c1C | -15% | ? | 5% | i | -370%
CCOC(=O)C1(CCOc2ccccc2)CCN(Cc2cccc(OC)c2OC)CC1 | 12µM* | i | 10% | ? | ?
CCOC(=O)/C(=C\c1ccccc1)C(=O)CCN1CCOCC1 | . | ? | 21µM* | i | 0%
Cc1ccc(NC(=S)NNc2ncc(C(F)(F)F)cc2Cl)cc1 | ? | i | 22% | ? | 10%
O=C(CCN1C(=O)COc2ccccc21)NCc1ccco1 | 7% | i | -10% | i | -3%
COc1ccc2cc(C(C)C(=O)Nc3cccc(S(=O)(=O)N(C)C)c3)ccc2c1 (stereo not given) | ? | 13µM* | ? | 21µM* | -5%
O=C(NCc1ccc(Cl)cc1)c1cccc(NC(=O)c2ccccc2)c1 | 18µM* | ? | ? | ? | -4%
CCOC(=O)N1CCc2c(sc3c2C(=O)NC(c2ccccc2)N3)C1 (stereo not given) | 9% | i | ? | ? | 9.2µM*
CC(C)[C@H](NS(=O)(=O)c1ccccc1)C(=O)Nc1ccccc1N1CCOCC1 | 8% | 8.2µM* | 2% | i | -2%
SMILES | ELG1 repair inh | KB-V1 cytotox | MCF10A rerep | KB-3-1 cytotox | SW480 rerep
Cc1cc(/C=N/NC(N)=S)c(C)n1-c1ccc(Cl)cc1 | -19% | i | 8.2µM* | i | ?
C#CCN(C(=O)c1ccc(OC2CCN(Cc3ccccn3)CC2)cc1)C1CCCCC1 | 5% | i | 9% | i | 2%
CCN(CC)C(=O)C1=C(C)N(Cc2ccc(C(C)(C)C)cc2)C(=O)C(CC(=O)NCCCN(C)C)C1 (stereo not given) | . | i | . | i | .
COc1ccc(C)cc1N1CC(C(=O)Nc2ccccc2C(=O)NC2CC2)CC1=O (stereo not given) | -2% | i | 0% | i | -8%
COc1ccccc1-n1c(CCC(=O)O)ccc1-c1ccccc1 | 6% | ? | 0% | i | -10%
COc1ccc2nc(SCC(=O)Nc3ccccc3C)[nH]c2c1 | 2% | 15µM* | 1% | i | 1%
O=C(/C=C/c1ccco1)NC(=S)Nc1cccc(-c2nc3ccccc3s2)c1 | . | 6.5µM* | 5.8µM* | 8.2µM* | ?
Cc1cccc(NC(=O)CN2C(=O)S/C(=C\c3ccc(-c4cccc(C(=O)O)c4C)o3)C2=O)c1 | -2% | i | 23µM* | i | ?
CC1(C(=O)NS(=O)(=O)c2cccs2)CCN1C(=O)CC1CCCC1 (stereo not given) | . | i | . | i | .
Cc1ccc2cc(CN(CC3CCCO3)S(=O)(=O)c3c(C)ccc4nsnc34)c(=O)[nH]c2c1 (stereo not given) | -9% | i | ? | i | -1%
CCOc1ccc(CCNC(=O)c2ccc(C)c(S(=O)(=O)N3CCOCC3)c2)cc1OCC | . | 21µM* | 0% | ? | -5%
Cc1nn2c(N3CCCC3)c3c(nc2c1-c1ccccc1)CCC3 | ? | ? | 7% | i | 18µM*
O=c1c2c3nc4ccccc4nc3n(/N=C/c3ccncc3)c2ncn1-c1ccccc1 | -6% | i | 12% | i | -5%
Cc1cccc(NC(=O)c2cc(-c3ccc(C)s3)nc3ccccc23)n1 | 6.5µM* | ? | ? | ? | 45%
Cc1cc(C)c2c(N)c(C(=O)Nc3ccc(C)c(C)c3)sc2n1 | ? | i | ? | i | ?
Cc1cc(N2CCOCC2)nc(NCc2ccccc2)n1 | ? | ? | 7.3µM* | i | 1%
COc1ccc(NC(=O)CSc2nc(-c3cccs3)cc(C(F)(F)F)n2)cc1OC | . | ? | . | 9.2µM* | .

Screens from PubChem BioAssay.
